# Test results published in PubChem BioAssay AID463173 (ICCB-Longwood Screening Facility, Harvard Medical School, 2010).
# The campaign covered roughly 52,000 compounds. About 4,300 (8.3%) were called active. Shown is part of a subset that was picked to be rich in actives. A number with no mark means an inactive call. No stated cut-off is given here; in the data, active means survival mostly below about 52% (no sharp cut-off); inactive means mostly above about 56%.
# System: DeltatarO mutant
# Test: S. aureus survival, RN4220 and DeltatarO strains – OD600, teichoic acid synthesis inhibitors, primary screen (AID 463173)
# Conditions: S. aureus RN4220 wild type/DeltatarO growth, OD600, 18 h, stronger effect = lower value, screened at 18.75 µg/mL (by protocol)
row,Structure (SMILES),survival
1,CC1CCN(C(=O)c2cc3c(=O)n(C)c4ccccc4c3s2)CC1,88%
2,Cc1c(Cl)cccc1-c1ccc(C(=O)Nc2ccc3oc(-c4cccnc4)nc3c2)o1,55%
3,COc1ccccc1C(=O)Nc1nc2n(n1)C(c1ccc(F)cc1)C=C(c1ccc(Cl)cc1)N2 (configuration not stated),49%
4,CC(C)(C)c1ccc(C(=O)Nc2ccc(-c3nc4ccccc4o3)c(O)c2)cc1,69%
5,Cc1cc(C)c2c(=O)cc(C(=O)Nc3nc4ccc(F)cc4s3)oc2c1,61%
6,Cn1cc(-c2cc3n(n2)CCC(=O)N3CCCC(=O)Nc2ccc(F)cc2F)c2ccccc21,128%
7,Cn1c(=O)n(C)c2cc(N3CCCCC3)c(NC(=O)c3ccc(Cl)cc3)cc21,74%
8,CCN1CC=C2C(C#N)=C(N)C(C#N)(C#N)C(C)C2C1 (configuration not stated),80%
9,COC(=O)/C(C#N)=C/c1ccc(-c2ccccc2)o1,75%
10,Cn1c(=O)n(CCCc2ccccc2)c(=O)c2c1nc1n2CCN1c1ccccc1,75%
11,Cc1cccc(CSc2ccc3nnc(CCNS(=O)(=O)c4ccccc4)n3n2)c1,68%
12,O=C(CCNS(=O)(=O)c1ccc2c(c1)CCN2C(=O)C1CC1)N1CCN(c2cccc(Cl)c2)CC1,122%
13,Cc1ccc(N(CC(=O)Nc2ccc(C)c(F)c2)S(=O)(=O)c2c(C)n[nH]c2C)cc1,66%
14,COc1ccccc1NC(=O)Cn1nnc(C(=O)NCc2ccc3c(c2)OCO3)c1N,103%
15,CCc1ccccc1-n1nnc(-c2nsc(NC(=O)c3ccc(C)c(C)c3)n2)c1C,130%
16,Cc1cccn2c(=O)cc(CSc3nnc(NC(=O)COc4ccccc4)s3)nc12,84%
17,COc1ccc(C(=O)Oc2ccc(C(c3c(C)[nH][nH]c3=O)c3c(C)[nH][nH]c3=O)cc2)cc1,80%
18,CCc1ccc(CNC(=O)c2cc3c(=O)n(CC)c4ccccc4c3s2)cc1,51%
19,COc1ccc2c(c1)CCc1c(C(=O)Nc3cnn(Cc4ccc(Cl)cc4Cl)c3)noc1-2,142%
20,CC(=O)c1ccc(NC(=O)CCc2nc(-c3ccc(C)cc3)no2)cc1,67%
21,COc1ccc(C)c2sc(NC(=O)c3ccc(S(=O)(=O)N4CCCCC4)cc3)nc12,92%
22,Cc1ccc(Cc2nc3ccccc3nc2SCC(=O)N2CCN(c3ccccc3F)CC2)cc1,49%
23,COc1ccc2c(c1)c1c(c(=O)n(CCc3ccccc3)c(=O)n1Cc1ccc(F)cc1)n2C,6% (active)
24,Cc1cccc(C)c1NC(=O)CSc1ncc2c(n1)-c1ccc(Cl)cc1N(Cc1ccccc1)S2(=O)=O,0% (active)
25,O=C(NCCSCc1cccc(Cl)c1)C1CCN(S(=O)(=O)Cc2ccccc2)CC1,63%

row,Structure (SMILES),survival
1,Cc1nn(-c2ccccc2)c(OC(=O)C(C)(C)C)c1Sc1ccccc1,62%
2,Cc1cc(C)n(C2CC(=O)N(N(C)C)C2=O)n1 (configuration not stated),92%
3,Cc1ccc(S(=O)(=O)N(CC(O)Cn2c3ccccc3c3ccccc32)c2cccc(C(=O)NCCO)c2)cc1 (configuration not stated),56%
4,O=C(CSc1nc(-c2ccco2)cc(C(F)(F)F)n1)Nc1ccccc1,102%
5,COc1cccc(OCCn2c(-c3ccc(Cl)cc3)nc3ccccc3c2=O)c1,51%
6,CCCCN1C(C(=O)c2ccccc2)=C(OC(=O)CC)c2ccccc2S1(=O)=O,-4% (active)
7,Cc1ccc(-c2nc3c(c(SCC(=O)Nc4ccccc4Cl)n2)Cc2c(CO)cnc(C)c2O3)cc1,46% (active)
8,CC1CCc2onc(C(=O)Nc3ccc(Cl)cc3)c2C1 (configuration not stated),75%
9,Cc1ccccc1C(=O)Nc1sc2c(c1C(=O)NCc1ccco1)CCC(C(C)(C)C)C2 (configuration not stated),109%
10,CCCSc1ncc(Cl)c(C(=O)Nc2sc3c(c2C(=O)NCC)CCCC3)n1,45% (active)
11,Cc1cccc(OCC(=O)Nc2cccc3cccnc23)c1C,60% (active)
12,CS(=O)(=O)N(Cc1ccccc1)c1ccc(C(=O)Nc2ccc(Cl)cc2)cc1,145%
13,COc1ccc(C2=Nn3c([n+](C)c4ccccc43)SC2)cc1,0% (active)
14,Cc1ccc(C2=NC(c3ccc(F)cc3)=Nc3ccc(C)cc3N2)cc1,72%
15,O=c1c2cccnc2n(Cc2ccccc2F)c(=O)n1Cc1ccccc1Cl,62%
16,Fc1ccccc1-n1ncc2c1ncn1nc(Cc3ccccc3)nc21,74%
17,Cc1ccc(C(=O)Oc2c(S(=O)(=O)c3ccccc3)c(C)nn2-c2ccccc2)cc1,90%
18,CCCOc1ccc(C(=O)N(Cc2ccc(N(C)C)cc2)CC2CCCO2)cc1 (configuration not stated),64%
19,Cc1ccc(C)c2nc(SCC(=O)OC(C)C)c(C#N)cc12,92%
20,CCC(=O)C1=C(c2cccc([N+](=O)[O-])c2)N(C(=O)CC)n2c(nnc2-c2ccccc2)S1,8% (active)
21,COc1ccc(CC(=O)NCc2ccc3c(c2)CCN3C(=O)c2ccccc2)cc1OC,82%
22,O=C(Cc1ccccc1)Nc1c(C(=O)c2ccccc2)oc2ccccc12,3% (active)
23,CC(C)NC(=O)Cc1ccc(Br)cc1,80%
24,CCOC(=O)c1cc(S(=O)(=O)NCc2ccccc2)[nH]n1,124%
25,Cc1cc2c(cc1S(=O)(=O)N(CCN(C)C)Cc1ccco1)OCC(=O)N2,98%

row,Structure (SMILES),survival
1,O=C(NCCc1nc2ccccc2n1Cc1ccc(F)cc1)c1ccco1,47%
2,CC(C)Oc1ccc(CNS(=O)(=O)c2cnc(N)nc2)cc1,115%
3,CC1(C)c2ssc(=S)c2-c2ccccc2N1C(=O)CSC#N,106%
4,O=C(O)CCCn1c(=O)oc2ccccc21,96%
5,N#CCOc1nc(OCC#N)nc(OCC#N)n1,1% (active)
6,CCc1ccc(S(=O)(=O)N(C(C)=O)c2ccc3oc4c(c3c2)CCCC4)cc1,146%
7,Cc1ncc(CO)c2c1Oc1nc(-c3ccc(Cl)cc3)nc(SCC(=O)N3CCCCC3)c1C2,48% (active)
8,COc1cc2nc(NCc3ccccc3)n3nc(-c4ccccc4)nc3c2cc1OC,47% (active)
9,CCCOc1ccc(Nc2nc(SC)ncc2C(=O)OCC)cc1,65%
10,COc1ccccc1-c1c(C(F)(F)F)oc2c(CN3CCCCC3C)c(O)ccc2c1=O (configuration not stated),62%
11,Cc1ccccc1Nc1c(-c2c(F)cccc2Cl)nc2ccc(Br)cn12,69%
12,CCOC(=O)N1CCC(NC(=O)c2cnn(-c3ccc(C)cc3)c2-n2cccc2)CC1,69%
13,CCn1c(C(=O)NCc2ccc(OC(C)C)cc2)cc2oc3ccccc3c21,33% (active)
14,O=S(=O)(Nc1ccc(O)cc1)c1cccs1,83%
15,C=CCc1ccc(OCc2ccc(C(=O)Nc3ccc(NC(C)=O)cc3)o2)c(OC)c1,121%
16,CCC(=O)N1CCc2cc(CNS(=O)(=O)c3ccc(NC(=O)CC(C)C)cc3)ccc21,86%
17,CCOc1ccc(NC2SC(=O)N(Cc3ccccc3)C2=O)cc1 (configuration not stated),42% (active)
18,Cc1[nH]n(-c2ccc(Cl)cc2)c(=O)c1C(=O)c1ccccc1,40% (active)
19,CCC(=O)N1CCc2cc(S(=O)(=O)CCC(=O)N3CCN(c4cccc(C)c4)C(C)C3)ccc21 (configuration not stated),76%
20,Cc1ccc(CNC(=O)c2cc(S(=O)(=O)N3CCCCCC3)cn2C)cc1,74%
21,CCn1c(CNC(=O)C23CC4CC(CC(C4)C2)C3)nnc1SCC(=O)Nc1ccccc1,66%
22,CCN(CC)c1ccc2c(c1)OC(N)=C(C#N)C2c1cccc(F)c1 (configuration not stated),2% (active)
23,Cc1ccc(NC(=O)/C(C#N)=C/c2ccc(C(C)C)cc2)cc1C,81%
24,Cc1ccc(C(CC(=O)Nc2ccc(F)c(Cl)c2)N2Cc3ccccc3C2=O)cc1 (configuration not stated),88%
25,Cc1ccc(N2CC(C(=O)NCCS(=O)(=O)N3CCN(c4ccc(F)cc4)CC3)CC2=O)cc1 (configuration not stated),89%

row,Structure (SMILES),survival
1,COc1ccc(Cl)cc1C(=O)NCc1nc(-c2cccc(C)c2)no1,48%
2,CC(CNC(=O)c1csc2c1CCCCC2)c1ccccc1 (configuration not stated),-1% (active)
3,O=C(Nc1onc2c1CCCC2)c1ccc(Cl)cc1,77%
4,N#Cc1ccccc1NC(=O)CSC1=NCCS1,99%
5,O=C(Cn1cc(SCc2ccccc2Cl)c2ccccc21)N1CCCCCC1,74%
6,Clc1ccc(-c2noc(-c3cccnc3NCc3ccco3)n2)cc1,61%
7,CCc1nn(CC(=O)NCCc2ccc(Cl)cc2)c(=O)c2cc3c(OC)cccc3n12,75%
8,Cc1ccc(C)c(NC(=O)c2nc(S(C)(=O)=O)ncc2N(Cc2ccc(C(C)(C)C)cc2)Cc2ccco2)c1,55% (active)
9,CCC(C)(C)n1nnnc1C(C(C)C)N(Cc1cccnc1)Cc1ccco1 (configuration not stated),78%
10,O=C(Cn1cc(S(=O)(=O)Cc2ccccc2F)c2ccccc21)NCc1ccccc1,87%
11,Cc1nc(SCCOc2ccccc2F)[nH]c(=O)c1Cc1ccccc1,75%
12,COc1ccc(C)cc1NC(=O)c1cn(C)c(=O)c2cc(OC)c(OC)cc12,72%
13,CCOc1ccccc1N(C)C(=O)c1cc2c(s1)-c1ccccc1OC2,-2% (active)
14,CCOC(=O)c1ccc(NC(=O)c2ncn(-c3ccccc3)n2)cc1,99%
15,CCCCSCc1ccc(C(=O)O)o1,77%
16,CCC1CN(S(=O)(=O)c2cc(-c3cc(C)no3)ccc2OC)c2cc(Cl)ccc2O1 (configuration not stated),62%
17,Cc1ccc(-n2c(SCC(=O)NC(C)(C)C)nc(O)cc2=O)cc1,107%
18,N=c1n(CCO)c2ccccc2n1Cc1ccccc1F,47% (active)
19,CCc1cc(=O)oc2c(C)c3c(cc12)CN(CCc1ccccc1OC)CO3,51%
20,CN(Cc1ccc(F)cc1)S(=O)(=O)c1nnc(NC(=O)c2ccccc2)s1,102%
21,COc1cc(OC)cc(C(=O)Nc2ccc(-c3nc4cc(C(C)C)ccc4o3)cc2)c1,45% (active)
22,CCCOc1ccc(CNC(=O)C2CCN(C(=O)c3sccc3-n3cccc3)CC2)cc1,79%
